These results are taken from PubChem BioAssay AID1645851 (National Center for Advancing Translational Sciences (NCATS), 2021).

Several values for one entry are separate records, joined by “and”; a condition that tells them apart may be missing. Equal entries are not always repeated. The whole screen tested about 140,000 compounds, of which about 1,200 (0.86%) were called active. Rule as the data show it: active = activity change below about -25%; inactive = the rest. The list comes from a sample in which actives are over-represented; it also holds similar structures and randomly drawn compounds.
% is scaled to controls: 0 for no effect and ±100 for the full control effect.

Sequence of Inositol hexakisphosphate kinase 1 (Homo sapiens) (Q92551 whole entry, looked up): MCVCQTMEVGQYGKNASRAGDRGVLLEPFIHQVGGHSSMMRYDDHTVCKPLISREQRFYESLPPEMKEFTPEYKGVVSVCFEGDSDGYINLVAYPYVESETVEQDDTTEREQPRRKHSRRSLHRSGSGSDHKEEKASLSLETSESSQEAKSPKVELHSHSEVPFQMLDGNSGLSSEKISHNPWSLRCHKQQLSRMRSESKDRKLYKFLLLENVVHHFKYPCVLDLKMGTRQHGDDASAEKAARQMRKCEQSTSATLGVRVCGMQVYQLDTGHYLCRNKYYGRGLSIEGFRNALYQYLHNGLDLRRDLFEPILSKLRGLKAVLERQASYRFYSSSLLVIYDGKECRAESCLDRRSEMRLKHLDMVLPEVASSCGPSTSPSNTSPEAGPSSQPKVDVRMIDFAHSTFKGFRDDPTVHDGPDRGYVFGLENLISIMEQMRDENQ

This experiment addresses Inositol hexakisphosphate kinase 1 (Homo sapiens) (UniProt Q92551). Kind of experiment: Primary qHTS assay for small molecule inhibitors of Inositol hexaphosphate kinase 1 (IP6K1). Also: series mostly up to about 58 µM. The conditions noted are these: ADP-Glo luminescence, 2 h, hits give low values. The source says:
Assay Provider: Huijun Wei, M.S., Ph.D. School of Medicine, Johns Hopkins University, Baltimore, MD Inositol hexakisphosphate kinases (IP6Ks) catalyze pyrophosphorylation of inositol hexakisphosphate (IP6) into inositol 5-diphospho-1,2,3,4,6-pentakisphosphate (IP7), which is involved in numerous areas of cell physiology including glucose homeostasis, blood coagulation and neurological development. Inhibition of IP6Ks may be effective for the treatment of Type II diabetes, thrombosis, and psychiatric disorders. We performed a quantitative high throughput screen (qHTS) of 158,410 compounds for IP6K1 inhibitors using ankinase activity ADP-Glo Max assay. […] Medicinal chemistry SAR efforts in three chemical series identified potent IP6K1 inhibitors, which were further validated in an orthogonal LC-MS IP7 analysis.
PROTOCOL TABLE SEQUENCE No. (e.g., 1, 2, 3, etc.); […] (e.g., Cells, Incubation, Reagent, etc.); VALUE and DESCRIPTION. 1. Reagent, 3 uL of 1.3 mM ATP and 130 uM IP6 mixture in assay buffer was dispensed to a white, 1536-well assay plate. 2. Compound, 23 nL of compounds of the top two doses (57.5 uM and 19.1 uM final concentration) of the libraries were dispensed into the mixture using the Kalypsis pintool. 3. Reagent, 1 uL of 2.4 uM IP6K1 was dispensed to the assay plates. 4. Incubation, 2 hr incubation at room temperature. 5. Reagent, 2 uL of ADP-Glo reagent was added to the wells. 6. Incubation, 1 hr incubation at room temperature. 7. Reagent, 4 uL or ADP-Glo substate was added to the wells. 8. Incubation, 45 min incubation at room temperature. 9. Detection, luminescence signal was detected using the ViewLux microplate imager (PerkinElmer).
Consider `O=C(NCc1ccccc1)c1c(-c2ccccc2)cc(=O)n2c1CCCC2`, for which the activity change was 5.1% (inactive). In the case of `COc1ccccc1C(=O)N1CCCC2(C1)Nc1cccnc1NC2=NCc1ccccc1` (stereo not given), the activity change was 6.92% (inactive). The same measure for `C(=C\c1ccccc1)/CN1CCN(c2ncncn2)CC1`: -5.21% (inactive); for `O=C(NCc1ccccc1)c1ccc2nc(-c3ccnc(Cl)c3)oc2c1`: -0.193% (inactive). In the case of `CCOC(=O)c1ccc(NC(=O)c2c(NCc3cccs3)sc3c2CCCC3)cc1`, the activity change was -31.3% (active).

For the compound `CN(c1ccccc1)c1cc(=O)c2ccnc(NC3CCOCC3)c2o1`, the activity change was -36.2% (active). Regarding `O=C(OCCN1CCOCC1)c1cccnc1Nc1cccc(C(F)(F)F)c1`, the activity change was -58.6% (active). In the case of `CCOC(=O)c1ccc(NC(=O)CCn2cnnn2)cc1`, the activity change is 7.68% (inactive).

With `COc1ccc(Cl)cc1-c1ccc2c(c1)C(=O)N1CCN(C(=O)CSC)C[C@@H]1C(=O)N2`, the activity change was -8.89% (inactive). For the compound `CCOc1ccccc1NC(=O)CN1C(=O)C(c2ccccc2)=NC12CCCC2`, the activity change is 7.82% (inactive). As for `Cc1cc(Cl)ccc1OCC(=O)N1CCc2n[nH]c(=O)n2CC1`, the activity change is -14.4% (inactive).

`CC(C)NC(=O)N1CCN(c2ccc3nnc(C4CC4)n3n2)CC1`: the activity change was 5.65% (inactive).

As for `CC(=O)Nc1ccc(S(=O)(=O)N[C@H]2CO[C@H]3[C@@H]2OC[C@@H]3n2nnnc2-c2ccc(N(C)C)cc2)cc1`, the activity change is 2.63% (inactive). For the compound `COc1ccc(Nc2ccnc(N3CCCC(C(=O)NCc4ccc(C(F)(F)F)cc4)C3)n2)cc1` (stereo not given), the activity change was -7.37% (inactive). As to `Cc1oc(C(O)c2ccccc2)nc1C(=O)Nc1ccc2c(c1)CC(=O)N2` (stereo not given), the activity change was 9.78% (inactive). As for `Cc1ccc2c(c1)N(CC(=O)NCCCN1CCCCC1)C(=O)c1cccnc1O2`, the activity change was -101% (active). Regarding `COc1ccc(CNC(=O)c2noc(-c3ccc(F)cc3)n2)cc1`, the activity change is 7.64% (inactive). `Cc1cccc(C(=O)NCCC2CCN(C(=O)Nc3ccc(F)cc3F)CC2)c1`: the activity change was -7.16% (inactive). Take `CCOc1cccc2c1OC[C@@H]1CN(CCOC)C(=O)CCN(C(=O)c3ccccc3OC)[C@H]21`: the activity change is -8.59% (inactive). The figure for `O=C(NCc1cccc(Cl)c1)c1ccc2nccn2c1` is -8.99% (inactive).

Consider `CC(C)(C)OC(=O)N1CCC(c2c(C(=O)N3CCc4ccccc4C3)cnn2-c2ccc(F)cc2)CC1`, for which the activity change is -28.8% (active). On to `COc1ccc(-c2nc(-c3ccccc3)nc3c2CN(C(=O)c2ccc(C)cc2)CC3)cc1`, for which the activity change was 6.25% (inactive). Take `CCCn1c(C)cnc1C1CCN(S(C)(=O)=O)C1` (stereo not given): the activity change is 2.78% (inactive). The figure for `Cc1ccc(CNC(=O)CCc2c(C)nc3c(c(C)nn3-c3ccccc3)c2C)cc1` is -26.3% (active); for `O=c1cc(-c2ccccn2)oc2c(-c3ccccc3F)nccc12` it is -14.4% (inactive). On to `COC(=O)NC1CCCN(c2ccc3nnc(-c4ccccc4)n3n2)C1` (stereo not given), for which the activity change was -6.13% (inactive). Take `Cc1cn2nc(C(=O)Nc3cc(F)cc(F)c3)cc2c(N(C)Cc2ccccc2)n1`: the activity change was -5.8% (inactive). For the compound `Cc1cccc(C)c1-c1nc(C(=O)N2CCN(c3ncccn3)CC2)n2ccccc12`, the activity change was 8.82% (inactive) and 13.4% (inactive). In the case of `COc1ccc2ncc3c(-c4ccc(C)c(C)c4)nn(CC(=O)NC4CCCC4)c3c2c1`, the activity change is -25.8% (active). Take `COc1ccc(Cn2c(=O)c(C(=O)N3CCN([S+](=O)([O-])c4c(C)noc4C)CC3)nc3cccnc32)cc1`: the activity change is 10.5% (inactive). Regarding `FC(F)(F)c1ccc(CN2CCC3(CC(c4cccc(C(F)(F)F)c4)=NO3)C2)cc1` (stereo not given), the activity change is -5.41% (inactive).

Turning to `Cc1ccccc1C(=O)N1CCCC(C(=O)N2CCC(c3ccccc3)CC2)C1` (stereo not given), the activity change was -2.33% (inactive). Take `O=C(NCc1ccc(F)cc1)C1CCN(c2nccc(Nc3ccccc3F)n2)CC1`: the activity change was 18.1% (inactive).

As to `COc1cc(C(=O)NCCS(=O)(=O)N2CCN(c3ccccc3)CC2)cc(OC)c1OC`, the activity change was 23.9% (inactive). As to `CCN(CC)CCNC(=O)C12CCCC=C1N(Cc1ccccc1)C(=O)CC2` (stereo not given), the activity change is 7.12% (inactive).

As to `O=C(NC1CCN(Cc2ccccc2)CC1)c1ccc(Cn2c(=O)c3ccccc3n(Cc3cccc(F)c3)c2=O)cc1`, the activity change is 6.69% (inactive). Regarding `Cc1ccc(-c2ccc3nnc(CNC(=O)c4ccccn4)n3n2)cc1`, the activity change was -2.05% (inactive). As for `Cc1ccc(C)c(NC(=O)C2CCCN(S(=O)(=O)c3cn(C)cn3)C2)c1` (stereo not given), the activity change is 5.66% (inactive). For `O=C(OCc1ccccc1)N1CCOCC12CCN(Cc1ccncc1Cl)CC2`, the activity change was 13% (inactive). The same measure for `CSCC(=O)N1CCC2(CC1)CC(c1ccccc1)CN(C)C2` (stereo not given): 3.1% (inactive); for `CCn1nc(CNC(=O)C2CCC(=O)N(C3CCCC3)C2)c2ccccc21` (stereo not given): -2.6% (inactive). The figure for `O=C(NCC1CCCCC1)[C@@H]1CCCN1c1ccnc2ccnn12` is -2.98% (inactive); for `Cc1cccc(N2CCN(c3ccc(C(=O)O)cc3NC(=O)c3ccccc3F)CC2C)c1` (stereo not given) it is -32.2% (active). The figure for `O=C(c1cccc(OC2CN(Cc3nccs3)C2)c1)N1CCOCC1` is -3.36% (inactive); for `CN1C[C@H](NS(C)(=O)=O)CCC[C@@H](C(=O)N(C)Cc2cccnc2)CC1=O` it is 5.58% (inactive); for `Cn1ncc2c(C(=O)NCc3ccc(Cl)cc3)cc(-c3ccc(F)cc3)nc21` it is 11.6% (inactive).

As for `Cc1noc2c(-c3cccc(CO)c3)cc(-c3ccccc3)nc12`, the activity change is -16.9% (inactive). With `Cc1ccncc1C(=O)N1CCC2(CC1)CC(c1ccccc1)C(=O)N2C` (stereo not given), the activity change is -28.9% (active).

Regarding `COc1ccccc1-c1cccc(C(=O)N2CCN(C(=O)Cc3ccc(F)cc3)CC2)c1`, the activity change was 5.42% (inactive).

Take `Cc1ccccc1Cc1c(C)nc2c(C(=O)N3CCc4c(c(-c5nncn5C)nn4C)C3)cnn2c1C`: the activity change is 9.9% (inactive).

For the compound `CC(C)(C)c1ccc(C(=O)Nc2cc(Cl)c(Br)cc2C(=O)O)cc1`, the activity change was -35.3% (active).

Consider `O=S(=O)(N[C@@H]1CCOC[C@H]1Oc1ccccn1)c1ccc(Cl)s1`, for which the activity change was -5.56% (inactive). For the compound `O=C(c1ccc(Cl)cc1)N1CCCC(n2cc(-c3nc(-c4ccccc4)no3)nn2)C1` (stereo not given), the activity change is 5.18% (inactive). For the compound `COc1ccc(N2CCN(S(=O)(=O)CCNC(=O)C(c3ccccc3)c3ccccc3)CC2)cc1`, the activity change was 23.7% (inactive). Regarding `COCCO[C@H]1C(=O)N(C2CCN(C(=O)c3ccsc3)CC2)[C@H]1c1ccncc1`, the activity change was 6.99% (inactive). The figure for `COc1ccc(-c2ccc3ncc(Nc4cc(F)cc(N5CCOCC5)c4)n3n2)cn1` is -29.7% (active); for `CC1=C[C@@H](CNC(C)C)[C@H](C(C)C)C[C@H]1Cc1nnc(-c2ccc(C)cc2)o1` it is -3.97% (inactive); for `O=C(NC1CCCCCC1)C1CCCN(Cc2cccc(-c3cccs3)c2)C1` (stereo not given) it is 8.71% (inactive). As to `CCOC(=O)c1cc2c(=O)n3ccccc3nc2n(Cc2ccco2)c1=NC(=O)c1ccc(F)cc1`, the activity change was -40.8% (active). On to `CCc1ccccc1NC(=O)c1ccc(F)c(S(=O)(=O)NC2CCCCCC2)c1`, for which the activity change is 15.5% (inactive). The figure for `CN(CC1CCN(CCc2cccc(F)c2)CC1)C(=O)c1cn2cccnc2n1` is 28.9% (inactive); for `Cc1n[nH]c(C)c1CNC(=O)C1Cn2cccc2C(=O)N1Cc1ccccc1` (stereo not given) it is -3.14% (inactive). On to `O=c1cc(N2CCOCC2)oc2c(Nc3cccc(Cl)c3)nccc12`, for which the activity change is -31% (active). The same measure for `O=C1CCN(C(=O)[C@H](Cc2ccccc2)NC(=O)NC2CCCCC2)CCCOCCN1`: 9.58% (inactive); for `O=C(C1CC1)N1CCC(N2CC(OCC3CC3)C23CCOCC3)CC1` (stereo not given): -1.99% (inactive). The same measure for `Cc1ccc(-c2nnc3ccc(-c4ccoc4)nn23)nc1`: -36.1% (active); for `CNC(=O)[C@@H]1C[C@@H](n2cc(CNC(=O)Nc3cccc(Cl)c3C)nn2)CN1`: 11.8% (inactive); for `O=C(Nc1cc(-c2ccncc2)nn1-c1ccccc1)c1ccccc1F`: -7.37% (inactive). The same measure for `CN(C)[C@@H]1C(=O)C(C(N)=O)=C(O)[C@@]2(O)C(=O)C3=C(O)c4c(O)ccc(Cl)c4[C@@H](O)[C@H]3C[C@@H]12`: -40.7% (active); for `N#CC1CCN(C(=O)c2ccc3nnc(Cc4ccco4)n3c2)CC1`: 2.16% (inactive). For the compound `CCOC(=O)[C@@H]1[C@@H](O)C(=O)N(Cc2ccccc2)C12CCN(C(=O)c1cc3ccccc3s1)CC2`, the activity change was 14.8% (inactive). `Cc1ccccc1CC(=O)N1CCCC(n2cc(-c3nc(-c4ccccc4)no3)nn2)C1` (stereo not given): the activity change was 9.4% (inactive).

`N#CSc1cc(SC#N)c(N)nc1N`: the activity change was -42.8% (active). For `O=C(NCc1ccc(F)c(F)c1)C1CCCN(Cc2cccc(-c3cccs3)c2)C1` (stereo not given), the activity change is 0.462% (inactive).

Turning to `Cc1ccc(Cl)cc1NC(=O)CN1C(=O)NC(c2ccc(Cl)cc2)C2=C1COC2=O` (stereo not given), the activity change was -3.73% (inactive).

Consider `NC(=O)Cn1ccc2cc(OCC3CCN(C(=O)C4CCCC4)CC3)cnc21`, for which the activity change is -2.13% (inactive). As to `O=C(NCC1CN(C(=O)c2cnccn2)CC12CCOCC2)N1CCCC1` (stereo not given), the activity change was 5.72% (inactive).

Turning to `Cc1cccc(C(=O)N2CCC3(CC2)CC(c2ccccc2)CN(C)C3)n1` (stereo not given), the activity change is -35.9% (active). The same measure for `COc1ccccc1-c1cc(-c2cccc([S+](C)(=O)[O-])c2)c2onc(C)c2n1`: 2.9% (inactive); for `CCOC(=O)c1cc(-c2ccc(OC)c(S(=O)(=O)Nc3ccc(OC)cc3OC)c2)on1`: 1.78% (inactive); for `COc1ccc(-c2ccc3ncc(Nc4ccc(C(F)(F)F)cc4)n3n2)cn1`: -13.9% (inactive). Consider `COc1ccc(Nc2cnc3ccc(-c4ccc(OC)nc4)nn23)cc1`, for which the activity change was -13.5% (inactive). On to `O=C(Nc1ccc(C(=O)O)c(O)c1)c1ccccc1`, for which the activity change is 7.03% (inactive). Consider `COc1ccc(-c2nn(CC(=O)NC3CCCC3)c3c2cnc2ccc(F)cc23)cc1`, for which the activity change is 19.4% (inactive). Regarding `CCOc1ccc(N2CC(c3nc4ccccc4n3CCOc3ccc(OC)cc3)CC2=O)cc1` (stereo not given), the activity change is -11.8% (inactive).
